According to PubChem BioAssay AID761 (NMMLSC, 2007):
Among all 190,000 compounds or so, about 400 (0.21%) were called active. Inconclusive results (about 2%) are left out. What follows is part of a selection rich in actives, with near analogues and random picks from the rest. Unmarked numbers belong to inactive results.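 Rule for the calls: active = percent activity GTP binding at least 20 points away from the 100% baseline, either down as inhibitor or up as activator; inconclusive = compound flagged as likely green fluorescent from well-wide comparison; inactive = the rest.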

target: Cell division control protein 42 homolog (Homo sapiens) (UniProt P60953); experiment: wildtype Cdc42 fluorescent GTP binding changes, either direction – biochemical, multiplex bead flow cytometry, Bodipy-GTP, primary screen (AID 761); conditions: GST-Cdc42 beads, at 10 µM, actives lie on both sides;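 note: median bead fluorescence of bound Bodipy-FL-GTP at 100 nM; 0% = excess unlabeled GTP control and 100% = no compound control; below 100% means less GTP binding so inhibitor and above means activator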
Sequence (P60953 whole entry, looked up): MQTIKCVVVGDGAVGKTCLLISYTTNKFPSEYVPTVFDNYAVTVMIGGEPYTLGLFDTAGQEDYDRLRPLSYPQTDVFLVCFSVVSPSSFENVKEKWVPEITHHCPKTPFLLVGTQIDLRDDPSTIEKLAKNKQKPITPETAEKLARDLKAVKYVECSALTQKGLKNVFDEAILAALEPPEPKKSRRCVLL

Structure (SMILES) | percent activity (GTP binding)
CCN(C(=O)COC(=O)/C=C/c1nc2ccccc2s1)C1CCS(=O)(=O)C1 (configuration not stated) | 93%
O=C(OCC1O[C@@H](OC(=O)c2cc(O)c(O)c(O)c2)[C@@H](OC(=O)c2cc(O)c(O)c(O)c2)[C@@H](OC(=O)c2cc(O)c(O)c(O)c2)[C@@H]1OC(=O)c1cc(O)c(O)c(O)c1)c1cc(O)c(O)c(O)c1 (some centres not stated) | 79% (active)
O=C(Cc1cccs1)Nc1nnc(C2CC2)s1 | 99%
O=C(N/N=C/c1ccco1)c1ccc(C(=O)N/N=C/c2ccco2)o1 | 84%
CN(CC(=O)Nc1ccccc1[N+](=O)[O-])Cc1ccc(Br)cc1 | 98%
CCN(CC)Cc1nc2sc(C)c(C)c2c(=O)[nH]1 | 94%
O=C(NCc1ccco1)C(=O)c1cn(CC(=O)N2CCCCCC2)c2ccccc12 | 94%
O=C(/C=C/c1ccccc1[N+](=O)[O-])OC1CCCCC1=O (configuration not stated) | 97%
COc1ncnc2sc3c(c12)CCCC3 | 103%
Cc1cccc(NC(=O)CSc2nc3[nH]ncc3c(=O)[nH]2)c1 | 97%
Cc1cccc(C(=O)NNC(=O)c2cccc([N+](=O)[O-])c2)c1 | 105%
O=C(Cn1cnc([N+](=O)[O-])n1)NCCc1ccccc1 | 97%
O=C(NCc1cccs1)c1cc(-c2ccccn2)nc2ccc(Br)cc12 | 98%
CCC1(CC)NC(=O)N(CC(=O)OCC(=O)NC(=O)c2ccccc2)C1=O | 101%
NC(N)=Nc1nc2ccc(Br)cc2c(=O)[nH]1 | 93%
O=C(Nc1ccc(Cl)cc1)C1c2cccc[n+]2CC(=O)N1Cc1ccc2c(c1)OCO2 (configuration not stated) | 99%
O=C(COc1cc(Cl)c(Cl)cc1Cl)NCCc1ccccn1 | 94%
Cc1ccccc1OCCOc1ccc([N+](=O)[O-])cc1/C=N/n1cnnc1 | 95%
Cc1nc([N+](=O)[O-])cn1CC(=O)Nc1ccc2c(c1)OCO2 | 94%
CN1CCN(c2nc(Nc3ccc(O)cc3)nc3ccccc23)CC1 | 95%
S=C(Nc1cccc(Br)c1)N1CCn2cccc2C1c1cccnc1 (configuration not stated) | 96%
O=C(CN1CCC(O)(c2ccccc2)CC1)Nc1ccc2c(c1)OCCO2 | 97%
COc1c(F)c(F)c(C(=O)O)c(Nc2ccccc2C)c1F | 100%
COc1ccc(CCNC(=O)C(=O)NCc2ccccc2C)cc1OC | 100%
N/C(=N\OC(=O)c1ccc([N+](=O)[O-])cc1)c1ccccn1 | 96%
CCCn1nc(Oc2nc(NC(C)C)nc(N(C)C)n2)ccc1=O | 97%

Structure (SMILES) | percent activity (GTP binding)
Cc1cc2c(c(=O)n1Cc1ccco1)C(c1ccccc1)C(C#N)=C(N)O2 (configuration not stated) | 103%
Cn1c(N)c(C(=O)COC(=O)/C=C/c2ccc(OC(F)F)cc2)c(=O)n(C)c1=O | 94%
O=C(CCN1CCN(C/C=C/c2ccccc2)CC1)Nc1cccc(F)c1 | 98%
O=C(Nc1ccc2c(c1)CCC2)c1ccc(Br)s1 | 98%
O=C(N/N=C/c1ccco1)c1ccc(NC(=O)C2CC2)cc1 | 92%
C=CCn1c(CCNC(=O)c2ccccc2F)nnc1SCC(=O)Nc1ccc(OC)cc1 | 96%
C=CCN(CC=C)S(=O)(=O)c1ccc(C(=O)Nc2nc3c(s2)CCc2ccccc2-3)cc1 | 138% [activator] (active)
Cc1ccc([N+](=O)[O-])c(OCCCNCC(C)O)c1 (configuration not stated) | 103%
O=C(COC(=O)C1CCCCC1)Nc1ccc([N+](=O)[O-])cc1 | 96%
O=C(/C=C/c1ccc(Cl)c([N+](=O)[O-])c1)c1cccnc1 | 79% (active)
O=C(/C=C\c1cn(-c2ccccc2)nc1-c1cccs1)N1CCOCC1 | 100%
O=C(NN=C1CCC(=NNC(=O)c2cccnc2)CC1)c1cccnc1 | 96%
CC1(C)CC(=O)CC2(C1)NCC(c1ccccc1Cl)c1c2[nH]c2ccccc12 (configuration not stated) | 96%
O=C(O)/C=C/c1cn(-c2ccccc2)nc1-c1cccs1 | 93%
COC(=O)C(C)N=Cc1ccccc1 (configuration not stated) | 97%
C=CCc1ccc(OCC(O)CN2CCN(Cc3ccccc3)CC2)c(OC)c1 (configuration not stated) | 94%
CC(=O)c1ccc(NC(=O)C(C)N(C)CC(=O)Nc2ccccc2Cl)cc1 (configuration not stated) | 98%
OC1CCCN(c2ncnc3c2nnn3Cc2c(F)cccc2Cl)C1 (configuration not stated) | 94%
Cc1cc(C)n(-c2ccc(C(=O)O)cc2[N+](=O)[O-])n1 | 98%
CCC(C)NCC(=O)Nc1ccc([N+](=O)[O-])cc1C(=O)Nc1ccccc1F (configuration not stated) | 98%
O=C(NNC(=S)NCCCN1CCOCC1)c1ccncc1 | 98%
COc1ccc(NC(=O)CN2C(=O)CSC2=O)cc1 | 98%
CCOc1cc(N2CCOCC2)c(OCC)cc1NC(=O)c1ccc(C)s1 | 94%
CCOC(=O)C1(Cc2cccc(OC)c2)CCCN(S(=O)(=O)c2cccnc2)C1 (configuration not stated) | 100%
Cc1cc(C)cc(NC(=O)CSc2ccccc2)c1 | 91%
CCn1nc(C)c(CN2CCN(Cc3ccc(OC)c(C)c3C)C(CCO)C2)c1C (configuration not stated) | 97%
